PubChem BioAssay (NCATS)
Where “and” joins values, the source holds several entries; their conditions need not be identical. Equal values may be shown once. Results filed as inconclusive are left out. Some compounds were tested as several samples or in several runs, with calls that do not always agree. Calls of active or inactive are those of the source. Unless noted, the call rests on the fitted dose curve; in most records, active means well fitted curve in the direction sought with a large enough effect; inconclusive means small, poorly fitted or top-dose-only effect, or another doubt; inactive means no such curve, though single readings can be large; an effect the other way counts as inactive or inconclusive. Non-standard residues stand in square brackets, D forms with d. Residues, ends and D or L forms follow the SMILES beside them. *: point of attachment. Sta = CC(C)C[C@H](N)[C@@H](O)CC(=O)O; Isovaleryl = CC(C)CC(=O)*

How the values were obtained:
[1] = NS1 protein of Zika virus - qHTS assay to identify small molecule inhibitors in human HEK 293 cells (AID 1347053); further: nearly all actives have a fitted effect of over 55% in size; further: potency means the concentration at half of the fitted maximal effect
Outline: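 Inhibition of NS1 expression was scored in HEK 293 cells given compound 1 h ahead of MR766 virus (MOI = 0.5). Following 24 h at 37 C, two anti-NS1 antibodies generated a TR-FRET signal, scaled between uninfected and infected controls.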

[2] = qHTS of pediatric cancer cell lines to identify multiple opportunities for drug repurposing: Primary screen for DAOY cells (AID 1347090); further: nearly all actives have a fitted effect of over 55% in size; further: potency means the concentration at half of the fitted maximal effect
Outline: (§1)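 Eight- or eleven-point concentration series, 48 h treatment at 37 degrees C in growth media; readout CellTiter-Glo luminescence. Potency and efficacy were taken from the concentration-response curves.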

[3] = qHTS of pediatric cancer cell lines to identify multiple opportunities for drug repurposing: Primary screen for SJ-GBM2 cells (AID 1347091); further: potency means the concentration at half of the fitted maximal effect
Outline: as §1

[4] = qHTS of pediatric cancer cell lines to identify multiple opportunities for drug repurposing: Primary screen for A673 cells (AID 1347092); further: nearly all actives have a fitted effect of over 45% in size; further: potency means the concentration at half of the fitted maximal effect
Outline: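 A673 cells (500-1,000 cells/well in growth media) were pre-incubated 5 h at 37 degrees C, then exposed to compounds for 48 h. Viability was read as CellTiter-Glo luminescence; concentration-response curves came directly from the primary screen.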

[5] = qHTS of pediatric cancer cell lines to identify multiple opportunities for drug repurposing: Primary screen for SK-N-MC cells (AID 1347093); further: potency means the concentration at half of the fitted maximal effect
Outline: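 Metabolically active cells were quantified by ATP-dependent luminescence (CellTiter-Glo, 15 min at room temperature) following 48 h treatment. Cells had been plated at 500-1,000 per well and settled for 5 h beforehand.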

[6] = qHTS of pediatric cancer cell lines to identify multiple opportunities for drug repurposing: Primary screen for BT-37 cells (AID 1347094); further: potency means the concentration at half of the fitted maximal effect
Outline: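 500-1,000 cells/well; 5 h pre-incubation 37 °C/5% CO2; compound pinned; 48 h; CellTiter-Glo, 15 min RT; luminescence. MIPE 11-pt from 0.78 nM, NPC 8-pt from 0.59 nM final. Bortezomib 2.3 µM final as positive control.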

[7] = qHTS of pediatric cancer cell lines to identify multiple opportunities for drug repurposing: Primary screen for TC32 cells (AID 1347089); further: nearly all actives have a fitted effect of over 60% in size; further: potency means the concentration at half of the fitted maximal effect
Outline: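 Luminescent CellTiter-Glo read-out of metabolically active TC32 cells after 48 h compound exposure. Primary: MIPE 11-point, 0.78 nM–46 µM; NPC 8-point, 0.59 nM–46 µM. Confirmatory: 11-point dilutions.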

[8] = target: T1, Tyrosine-protein phosphatase non-receptor type substrate 1 (Homo sapiens) + Leukocyte surface antigen CD47 (Homo sapiens) (UniProt P78324+Q08722); assay: CD47-SIRPalpha protein protein interaction - LANCE assay qHTS validation (AID 1347057; active means well fitted curve in the direction sought with a large enough effect in the signal ratio, with a control signal flat, not every such curve was filed as active; the % refers to the signal ratio; further: series mostly up to about 38 µM)
T1 sequence (P78324 whole entry, looked up): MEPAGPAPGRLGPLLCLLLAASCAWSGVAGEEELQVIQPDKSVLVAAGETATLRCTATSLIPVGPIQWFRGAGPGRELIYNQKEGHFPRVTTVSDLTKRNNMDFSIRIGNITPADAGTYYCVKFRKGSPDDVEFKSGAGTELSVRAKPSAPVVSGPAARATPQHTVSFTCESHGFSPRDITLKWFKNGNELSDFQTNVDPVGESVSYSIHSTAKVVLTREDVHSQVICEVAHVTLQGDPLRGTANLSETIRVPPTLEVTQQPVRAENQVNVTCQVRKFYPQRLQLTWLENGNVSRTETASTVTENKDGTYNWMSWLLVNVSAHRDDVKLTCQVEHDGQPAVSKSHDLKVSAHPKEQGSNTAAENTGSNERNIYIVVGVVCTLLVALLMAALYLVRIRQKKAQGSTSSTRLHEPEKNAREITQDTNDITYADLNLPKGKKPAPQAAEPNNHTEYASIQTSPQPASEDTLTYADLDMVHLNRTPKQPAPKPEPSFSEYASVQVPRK
T1 sequence (Q08722 whole entry, looked up): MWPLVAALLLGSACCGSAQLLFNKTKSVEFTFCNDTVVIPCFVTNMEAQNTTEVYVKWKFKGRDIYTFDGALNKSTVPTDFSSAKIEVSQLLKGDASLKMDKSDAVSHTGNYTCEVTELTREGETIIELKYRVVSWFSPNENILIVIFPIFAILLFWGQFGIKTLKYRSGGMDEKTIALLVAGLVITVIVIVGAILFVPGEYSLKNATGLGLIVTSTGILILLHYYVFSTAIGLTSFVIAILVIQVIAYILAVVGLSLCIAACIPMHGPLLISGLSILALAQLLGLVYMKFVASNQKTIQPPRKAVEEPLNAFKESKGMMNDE
Outline: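 First, His-tagged CD47 and Eu-labelled anti-His antibody met the compound for 30 min; next, site-specifically biotinylated SIRPalpha was added for 30 min; finally streptavidin-APC was added before reading the TR-FRET ratio.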

[9] = target: T1, Tyrosine-protein phosphatase non-receptor type substrate 1 (Homo sapiens) + Leukocyte surface antigen CD47 (Homo sapiens); assay: CD47-SIRPalpha protein protein interaction - Alpha assay qHTS validation (AID 1347059);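 further: bead proximity luminescence from CD47 binding SIRPalpha after compound preincubation with SIRPalpha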; further: potency means the concentration at half of the fitted maximal effect
Outline: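 Soluble extracellular domains: Avi-tag biotinylated SIRPalpha (25 nM) preincubated 30 min RT with compound, then 6His-CD47 (12.5 nM) 30 min; Ni-NTA acceptor and streptavidin donor beads (10 ug/mL) 30 min, AlphaScreen read. PBS pH 7.4, 0.05% IGEPAL.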

[10] = target: Parathyroid hormone/parathyroid hormone-related peptide receptor (Homo sapiens) (UniProt Q03431); assay: qHTS for PTHR1 Agonists: Optimization Screen against the NCGC LOPAC library (AID 1347079);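 further: GloSensor cAMP luminescence in HEK-293 GP2 cells expressing human PTHR1 with IBMX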
Sequence of Parathyroid hormone/parathyroid hormone-related peptide receptor (Homo sapiens) (Q03431 whole entry, looked up): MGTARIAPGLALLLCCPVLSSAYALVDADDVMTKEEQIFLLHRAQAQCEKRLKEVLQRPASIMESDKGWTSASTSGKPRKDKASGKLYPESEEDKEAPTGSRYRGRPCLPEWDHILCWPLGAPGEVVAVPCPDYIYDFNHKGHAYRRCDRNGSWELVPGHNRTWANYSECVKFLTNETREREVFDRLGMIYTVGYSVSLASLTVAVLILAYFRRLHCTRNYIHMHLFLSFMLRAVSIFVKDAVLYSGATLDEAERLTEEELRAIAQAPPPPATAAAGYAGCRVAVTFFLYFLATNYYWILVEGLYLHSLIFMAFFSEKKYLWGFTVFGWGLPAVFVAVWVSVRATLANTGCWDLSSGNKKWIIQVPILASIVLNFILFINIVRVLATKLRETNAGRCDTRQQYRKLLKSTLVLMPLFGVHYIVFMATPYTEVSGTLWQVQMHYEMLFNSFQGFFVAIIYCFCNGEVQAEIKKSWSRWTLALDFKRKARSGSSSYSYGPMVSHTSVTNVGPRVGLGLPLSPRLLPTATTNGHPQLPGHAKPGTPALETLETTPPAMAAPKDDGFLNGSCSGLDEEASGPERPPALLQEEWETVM
Outline: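 Compounds were tested across a qHTS titration. PTHR1-expressing GP2 cells report cAMP rises via GloSensor luminescence after 1 hr compound exposure at 37C with IBMX present.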

Measured: Potency

CCCCc1ccc2nc(NC(=O)OC)[nH]c2c1
1.32 µM (active) and inactive: [1]
active: [2] 0.0266 µM | [3] 1 nM and 106 nM | [4] 9.3 nM and 21.1 nM | [5] 5.3 nM and 26.6 nM | [6] 43.2 nM and 61.7 nM

Cc1cccc(C)c1OCC(=O)N[C@@H](Cc1ccccc1)[C@@H](O)C[C@H](Cc1ccccc1)NC(=O)[C@H](C(C)C)N1CCCNC1=O
inactive: [1] | [2]
active: [4] 23.5 µM | [5] 29.6 µM

O=C(O)c1cccc(-c2noc(-c3ccccc3F)n2)c1
inactive: [1] | [2] | [3] | [4]

CC1(C)CCC(C)(C)c2cc(NC(=O)c3ccc(C(=O)O)cc3)ccc21
inactive: [1] | [7] | [3] | [6]
active: [5] 1.87 µM

Cc1ccc(NC(=O)c2ccc(CN3CCN(C)CC3)cc2)cc1Nc1nccc(-c2cccnc2)n1
inactive: [1] | [2] | [3] | [6]

COc1cc(C(C)=O)ccc1OCCCN1CCC(c2noc3cc(F)ccc23)CC1
inactive: [1] | [7] | [2] | [4]

CCOC(=O)C(C)Oc1cccc2c(=O)n(CC(=O)Nc3ccc4c(c3)OCCO4)ccc12 (stereo unspecified)
inactive: [8] | [9] | [10] | [3] | [6]
active: [4] 7.43 µM

CC(C)CC(=O)N[C@H](C(=O)N[C@H](C(=O)N[C@@H](CC(C)C)[C@@H](O)CC(=O)N[C@@H](C)C(=O)N[C@@H](CC(C)C)[C@@H](O)CC(=O)O)C(C)C)C(C)C (Isovaleryl-VV[Sta]A[Sta]-OH)
inactive: [1] | [7] | [2] | [3] | [5] | [6]

C=C(c1ccc(C(=O)O)cc1)c1cc2c(cc1C)C(C)(C)CCC2(C)C
active: [3] 26.6 µM | [5] 2.11 µM
inactive: [1] | [4] | [6]

Cc1cccc(CN2CCN(C(c3ccccc3)c3ccc(Cl)cc3)CC2)c1 (stereo unspecified)
active: [4] 18.7 µM | [5] 11.9 µM and 18.7 µM
inactive: [1] | [3]

Cc1ncc([N+](=O)[O-])n1CC(C)O (stereo unspecified)
inactive: [1] | [2] | [3] | [4] | [6]

COC1=C(OC)C(=O)C(CCCCCCCCCCO)=C(C)C1=O
active: [4] 26.6 µM and 23.5 µM
inactive: [1] | [3] | [5] | [6]

CC(=O)Nc1ccc(O)cc1
inactive: [1] | [2] | [3] | [4] | [5] | [6]

CCN(CC)CCOc1ccc(Cc2ccccc2)cc1
inactive: [1] | [7] | [2] | [5]

C=CCc1cc(OC)c(O)c(C(=O)NCCO)c1
inactive: [1] | [2] | [3] | [4] | [6]

C[C@@H](N)C1CCC(C(=O)Nc2ccncc2)CC1 (stereo partly specified)
active: [3] 7.43 µM
not listed: [1] | [4] | [5]
inactive: all other assays above

CC(S)C(=O)NCC(=O)O (stereo unspecified)
inactive: [1] | [7] | [2] | [3] | [6]

O=Nc1c(-c2c(O)[nH]c3cc(Br)ccc23)[nH]c2ccccc12
active: [9] 1.31 µM | [2] 11.8 µM | [3] 5.9 µM | [4] 2.35 µM | [5] 2.09 µM | [6] 19.3 µM
inactive: [8] | [10] | [7]

Cc1nc(-c2ccc(OCC(C)C)c(C#N)c2)sc1C(=O)O
inactive: [1] | [2] | [3] | [4] | [6]

NC(=NCc1ccccc1)NC(=O)c1nc(Cl)c(N)nc1N
inactive: [8] | [9] | [10] | [3] | [6]
active: [2] 18.7 µM | [4] 5.9 µM

Cc1ccc(S(=O)(=O)NC(=O)NN2CC3CCCC3C2)cc1 (stereo unspecified)
inactive: [1] | [7] | [2] | [3] | [6]

COc1ccc(C2(C#N)CCC(C(=O)O)CC2)cc1OC1CCCC1 (stereo unspecified)
inactive: [1] | [2] | [3] | [6]
active: [5] 16.6 µM

CC1=C(C)C(=O)C(C(CCCCCC(=O)O)c2ccccc2)=C(C)C1=O (stereo unspecified)
inactive: [1] | [7] | [2] | [3] | [6]

C[Se]CCC(N)C(=O)O (stereo unspecified)
inactive: [1] | [2] | [3] | [4] | [6]

CCCCN(CCCC)CCC(O)c1cc2c(Cl)cc(Cl)cc2c2cc(C(F)(F)F)ccc12 (stereo unspecified)
active: [5] 11.9 µM and 33.2 µM
inactive: [1] | [7] | [2] | [4]

Cc1ccc(Nc2nccc(N(C)c3ccc4c(C)n(C)nc4c3)n2)cc1S(N)(=O)=O
inactive: [1] | [7] | [4]
active: [3] 14.8 µM

CN(C)CCCC1(c2ccc(F)cc2)OCc2cc(C#N)ccc21 (stereo unspecified)
active: [4] 29.6 µM | [5] 11.8 µM
inactive: [8] | [9] | [10] | [7] | [3]

Nc1ccc(S(N)(=O)=O)cc1
inactive: [1] | [2] | [3] | [4] | [5] | [6]

Cc1cc2cc3c(C)cc(=O)oc3c(C)c2o1
inactive: [1] | [7] | [3] | [6]

COc1c2occc2cc2ccc(=O)oc12
inactive: [1] | [2] | [3] | [4] | [5] | [6]

O=c1oc2cc(O)ccc2s1
active: [4] 9.35 µM | [5] 23.5 µM
inactive: [1] | [2] | [3] | [6]

Nc1cc(C(Cl)=C(Cl)Cl)c(S(N)(=O)=O)cc1S(N)(=O)=O
inactive: [1] | [2] | [3] | [4] | [5] | [6]

COC(=O)C1=C(C)NC(C)=C(C(=O)OCCCN2CCC(c3ccccc3)(c3ccccc3)CC2)C1c1cccc([N+](=O)[O-])c1 (stereo unspecified)
inactive: [1] | [2] | [3] | [6]
active: [5] 23.7 µM

CC(C)[N+]1(C)[C@@H]2CC[C@H]1CC(OC(=O)C(CO)c1ccccc1)C2 (stereo partly specified)
active: [4] 9.35 µM
inactive: [1] | [3] | [6]

COC(=O)C1=C(C)NC(C)=C(C(=O)OC(C)C)C1c1cccc2nonc12 (stereo unspecified)
inactive: [1] | [7] | [3] | [6]
active: [5] 2.64 µM

Clc1ccc(C(Cn2ccnc2)OCc2ccc(Sc3ccccc3)cc2)c(Cl)c1 (stereo unspecified)
inactive: [1] | [2] | [3] | [6]

CCN(CC)C(=S)SSC(=S)N(CC)CC
inactive: [8] | [9] | [10]
active: [7] 989 nM and 4.19 µM | [2] 11.8 nM and 49.5 nM and 133 nM | [3] 4.69 µM | [4] 11.8 nM and 19.7 nM | [5] 18.7 nM and 49.5 nM and 119 nM | [6] 24.3 nM and 815 nM

Nc1nc(OCc2ccccc2)c2[nH]cnc2n1
active: [4] 18.7 µM
inactive: [8] | [9] | [10] | [7] | [2]

CCCc1cc(=O)[nH]c(=S)[nH]1
inactive: [1] | [7] | [2] | [3] | [6]

Cc1ccc(C(=O)c2cc(O)c(O)c([N+](=O)[O-])c2)cc1
active: [4] 11.8 µM | [5] 23.7 µM and 18.7 µM
inactive: [7] | [2]

Cn1c(NCCN(CCO)CCCc2ccc([N+](=O)[O-])cc2)cc(=O)n(C)c1=O
inactive: [7] | [2] | [3] | [4] | [6]

Nc1nc(N)c(N=O)c(OCC2CCCCC2)n1
inactive: [9] | [10]
active: [3] 9.35 µM | [4] 7.43 µM
